SMILES strings stand for the structures. Activity calls are given as the source filed them.

Experiment [1] concerns PRMT1 (protein arginine N-methyltransferase 1). Nature of the experiment: small molecules binding arginine methyltransferase PRMT1 – biochemical, small-molecule microarray, 635 nm fluorescence, primary screen (AID 1088).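 Note: binding of Prmt1 protein to compounds spotted on small-molecule microarray slides.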 The settings on record: higher = more signal.
The nature of experiment [2]: growth effects on S. cerevisiae YJM789 – YJM789 clinical isolate, OD600, 24 h, basal, primary screen (AID 1089).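 Note: growth of clinical yeast isolate S. cerevisiae YJM 789 seeded 1000 cells per well; test concentration not given here.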 The note with it: higher = more signal, called active from +8 up or from −8 down.
Experiment [3] is described as follows: S. pombe growth modifiers, basal conditions – strain 972, OD600, 24 h, no modulator, primary screen (AID 1090).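 Note: basal condition with compound alone and no growth modifier present; test concentration not given here.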 The settings on record: S. pombe 972 growth, higher = more signal, called active from +8 up or from −8 down.
The nature of experiment [4]: budding yeast growth modifiers under rapamycin – strain BY4716, OD600, 96 h, primary screen (AID 1091). Note: test concentration not given here. The note with it: S. cerevisiae BY4716 + rapamycin, higher = more signal, called active from +8 up or from −8 down.
For experiment [5], the target named is Torsin-1A-interacting protein 2 (Homo sapiens) (UniProt Q8NFQ8). Nature of the experiment: small molecules binding lysate-expressed LULL1 – cell lysate, human LULL1 lysate, 635/667 nm fluorescence, primary screen (AID 1092).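 Note: probe is lysate of COS7 cells overexpressing human LULL1; score merges per-feature 667 nm fluorescence with signal-to-noise.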 The note with it: small-molecule microarray, hLULL1 lysate binding, 635 nm fluorescence; higher = more signal.
Experiment [6] can be described thus: optical density change of DRC41 E. coli – strain DRC41, OD650, 24 h, E. coli filamentation project, primary screen (AID 1093).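 Note: MC1000 strain lacking acrAB efflux and sulA so SOS filamentation is blocked; test concentration not given here.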 The note with it: E. coli DRC41 growth, higher = more signal, called active from +8 up or from −8 down.
Experiment [7] can be described thus: probe aLefty2 binding to arrayed compounds – biochemical, biotinylated probe, 635/667 nm fluorescence, primary screen (AID 1094).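 Note: score merges spot fluorescence near 667 nm with spot signal-to-noise ratio.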 The settings on record: small-molecule microarray, higher = more signal.
Experiment [8] deals with Noggin (protein binding on small-molecule microarray). Description: small molecules binding Noggin protein – biochemical, 635/667 nm fluorescence, primary screen (AID 1095).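 Note: score merges 667 nm feature fluorescence with signal to noise over triplicate slides.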 The note with it: 635 nm fluorescence, higher = more signal.
Experiment [9] has as its target Neurogenic locus notch homolog protein 3 (Homo sapiens) (UniProt Q9UM47). Description: small molecules binding NOTCH3 protein – biochemical, 635/667 nm fluorescence, primary screen (AID 1096). The settings on record: small-molecule microarray, 635 nm fluorescence, higher = more signal.
A short description of experiment [10]: probe aEGFR binding to arrayed compounds – biochemical, biotinylated probe, 635/667 nm fluorescence, primary screen (AID 1097).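 Note: probe is a biotinylated anti-EGFR antibody binding compounds printed on slides; score combines fluorescence near 667 nm and signal to noise of each spot.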 The settings on record: small-molecule microarray, higher = more signal.
The subject of experiment [11] is Plasmodium falciparum Sir2 (PF13_0152, Sir2A). Nature of the experiment: Plasmodium falciparum Sir2A binding compounds – biochemical, small-molecule microarray, 635 nm fluorescence, primary screen (AID 1098).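 Note: score merges spot fluorescence intensity with its signal-to-noise ratio.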 The note with it: fluorescence 635 nm, higher = more signal.
Experiment [12] can be described thus: probe aDKK1 binding to arrayed compounds – biochemical, biotinylated probe, 635/667 nm fluorescence, primary screen (AID 1099).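 Note: score merges 667nm spot fluorescence with signal to noise across triplicate slides; reference of the scale not given here.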 The note with it: small-molecule microarray, higher = more signal.
A short description of experiment [13]: probe aCHRDL2 binding to arrayed compounds – biochemical, biotinylated probe, 635/667 nm fluorescence, primary screen (AID 1100). The note with it: small-molecule microarray, higher = more signal.
Experiment [14] in a line: change in splice reporter luminescence, either direction, cell-based, HEK293, spliceosome inhibition project, primary screen (AID 1101).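 Note: HEK293 cells carrying a splicing-competent luciferase reporter gene; test concentration not given here.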 The settings on record: HEK293 splicing luciferase reporter, 24 h, higher = more signal, called active from +8 up or from −8 down.
Experiment [15] addresses Fibroblast growth factor 10 (Homo sapiens) (UniProt O15520). Description: compounds binding fibroblast growth factor 10 – biochemical, small-molecule microarray, 635 nm fluorescence, primary screen (AID 1102). The settings on record: FGF10 binding, fluorescence 635 nm, higher = more signal.
For experiment [16], the system named is glycogen synthase kinase-3 (GSK3A per assay name; protocol says GSK3B). Nature of the experiment: compounds binding glycogen synthase kinase-3 – biochemical, small-molecule microarray, 635 nm fluorescence, GSK3A, primary screen (AID 1103). Note: the record names both GSK3A and GSK3B. The note with it: fluorescence 635 nm, higher = more signal.
Experiment [17] has as its target Epidermal growth factor receptor (Homo sapiens) (UniProt P00533). Description: compounds binding epidermal growth factor receptor – biochemical, small-molecule microarray, 635 nm fluorescence, primary screen (AID 1104).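 Note: score merges 667 nm emission intensity with spot signal to noise over triplicate slides.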 The settings on record: EGFR binding, higher = more signal.
The target of experiment [18] is Follistatin-related protein 3 (Homo sapiens) (UniProt O95633). Nature of the experiment: compounds binding follistatin-related protein 3 – biochemical, small-molecule microarray, 635 nm fluorescence, primary screen (AID 1105).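 Note: score merges emission near 667 nm and signal to noise per printed spot across three slides.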 The settings on record: FSTL3 binding, higher = more signal.
Experiment [19] has as its target Dickkopf-related protein 1 (Homo sapiens) (UniProt O94907). Nature of the experiment: small molecules binding DKK1 protein – biochemical, small-molecule microarray, 635 nm fluorescence scan, primary screen (AID 1106).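 Note: score merges emission near 667 nm with signal to noise over three replicate slides.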 The settings on record: higher = more signal.
Experiment [20] deals with Inhibin beta A chain (activin A). Nature of the experiment: small molecules binding activin A – biochemical, small-molecule microarray, 635 nm fluorescence scan, primary screen (AID 1107).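 Note: mouse activin A protein probed at 4.33 µg/mL on printed slides; score merges bound-protein fluorescence near 667 nm with spot signal-to-noise.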 The note with it: INHBA, higher = more signal.

Sequence of Follistatin-related protein 3 (Homo sapiens) (O95633 whole entry, looked up): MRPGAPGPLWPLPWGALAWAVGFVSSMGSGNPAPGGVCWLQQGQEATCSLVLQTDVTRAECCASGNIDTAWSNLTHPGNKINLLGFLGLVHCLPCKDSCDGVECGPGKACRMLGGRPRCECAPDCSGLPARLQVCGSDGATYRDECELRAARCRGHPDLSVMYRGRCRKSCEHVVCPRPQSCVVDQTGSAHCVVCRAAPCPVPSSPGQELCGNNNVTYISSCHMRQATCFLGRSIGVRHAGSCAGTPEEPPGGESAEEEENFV
Sequence of Epidermal growth factor receptor (Homo sapiens) (P00533 whole entry, looked up): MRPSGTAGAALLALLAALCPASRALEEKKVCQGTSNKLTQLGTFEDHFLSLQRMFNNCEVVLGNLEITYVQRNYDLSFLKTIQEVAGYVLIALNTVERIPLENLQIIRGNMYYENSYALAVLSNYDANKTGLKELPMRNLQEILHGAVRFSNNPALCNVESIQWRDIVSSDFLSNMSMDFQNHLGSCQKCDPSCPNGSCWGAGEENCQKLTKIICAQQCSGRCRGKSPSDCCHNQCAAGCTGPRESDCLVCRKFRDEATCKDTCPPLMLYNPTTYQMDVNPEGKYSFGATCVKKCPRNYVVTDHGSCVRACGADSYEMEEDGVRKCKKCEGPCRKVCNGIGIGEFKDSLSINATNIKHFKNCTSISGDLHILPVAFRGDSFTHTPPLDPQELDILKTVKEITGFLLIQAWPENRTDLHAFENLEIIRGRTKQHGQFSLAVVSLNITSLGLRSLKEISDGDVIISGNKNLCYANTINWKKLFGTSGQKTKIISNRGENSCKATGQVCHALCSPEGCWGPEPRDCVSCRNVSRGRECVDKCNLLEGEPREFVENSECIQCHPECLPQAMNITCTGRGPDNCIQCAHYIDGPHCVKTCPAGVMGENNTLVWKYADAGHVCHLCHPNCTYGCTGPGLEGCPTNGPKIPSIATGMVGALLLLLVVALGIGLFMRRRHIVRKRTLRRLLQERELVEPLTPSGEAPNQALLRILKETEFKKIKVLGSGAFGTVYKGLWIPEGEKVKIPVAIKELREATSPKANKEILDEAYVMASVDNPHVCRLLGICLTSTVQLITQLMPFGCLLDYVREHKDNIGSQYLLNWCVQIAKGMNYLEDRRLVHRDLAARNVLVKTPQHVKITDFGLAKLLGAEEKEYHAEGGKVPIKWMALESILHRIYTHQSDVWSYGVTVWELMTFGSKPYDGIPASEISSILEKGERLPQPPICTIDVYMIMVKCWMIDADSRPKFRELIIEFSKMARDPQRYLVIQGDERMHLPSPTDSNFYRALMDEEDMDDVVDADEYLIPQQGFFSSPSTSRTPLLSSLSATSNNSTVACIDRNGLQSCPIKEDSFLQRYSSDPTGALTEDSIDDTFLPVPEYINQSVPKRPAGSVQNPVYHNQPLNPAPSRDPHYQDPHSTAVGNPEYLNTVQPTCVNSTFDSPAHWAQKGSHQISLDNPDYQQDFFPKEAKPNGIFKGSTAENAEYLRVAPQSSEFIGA
Sequence of Torsin-1A-interacting protein 2 (Homo sapiens) (Q8NFQ8 whole entry, looked up): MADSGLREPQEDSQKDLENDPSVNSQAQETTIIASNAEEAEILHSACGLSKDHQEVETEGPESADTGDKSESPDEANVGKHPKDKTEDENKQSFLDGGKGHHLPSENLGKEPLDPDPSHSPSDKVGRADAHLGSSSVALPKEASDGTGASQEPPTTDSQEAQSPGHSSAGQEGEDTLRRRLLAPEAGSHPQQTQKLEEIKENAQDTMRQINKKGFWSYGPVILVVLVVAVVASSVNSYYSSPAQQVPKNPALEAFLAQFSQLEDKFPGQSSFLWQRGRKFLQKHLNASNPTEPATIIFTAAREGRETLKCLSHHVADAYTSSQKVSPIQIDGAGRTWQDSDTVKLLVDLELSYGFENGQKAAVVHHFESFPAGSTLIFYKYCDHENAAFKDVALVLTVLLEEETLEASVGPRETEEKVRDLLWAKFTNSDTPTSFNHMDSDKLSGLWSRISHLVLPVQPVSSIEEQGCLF
Sequence of Dickkopf-related protein 1 (Homo sapiens) (O94907 whole entry, looked up): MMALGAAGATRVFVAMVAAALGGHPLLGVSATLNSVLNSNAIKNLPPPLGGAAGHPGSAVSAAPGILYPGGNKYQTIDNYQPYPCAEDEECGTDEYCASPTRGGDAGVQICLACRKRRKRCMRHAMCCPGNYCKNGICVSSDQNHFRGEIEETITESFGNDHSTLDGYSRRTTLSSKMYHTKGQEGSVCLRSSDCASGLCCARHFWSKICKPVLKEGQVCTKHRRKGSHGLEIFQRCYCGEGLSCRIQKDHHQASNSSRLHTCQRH
Sequence of Neurogenic locus notch homolog protein 3 (Homo sapiens) (Q9UM47 whole entry, looked up): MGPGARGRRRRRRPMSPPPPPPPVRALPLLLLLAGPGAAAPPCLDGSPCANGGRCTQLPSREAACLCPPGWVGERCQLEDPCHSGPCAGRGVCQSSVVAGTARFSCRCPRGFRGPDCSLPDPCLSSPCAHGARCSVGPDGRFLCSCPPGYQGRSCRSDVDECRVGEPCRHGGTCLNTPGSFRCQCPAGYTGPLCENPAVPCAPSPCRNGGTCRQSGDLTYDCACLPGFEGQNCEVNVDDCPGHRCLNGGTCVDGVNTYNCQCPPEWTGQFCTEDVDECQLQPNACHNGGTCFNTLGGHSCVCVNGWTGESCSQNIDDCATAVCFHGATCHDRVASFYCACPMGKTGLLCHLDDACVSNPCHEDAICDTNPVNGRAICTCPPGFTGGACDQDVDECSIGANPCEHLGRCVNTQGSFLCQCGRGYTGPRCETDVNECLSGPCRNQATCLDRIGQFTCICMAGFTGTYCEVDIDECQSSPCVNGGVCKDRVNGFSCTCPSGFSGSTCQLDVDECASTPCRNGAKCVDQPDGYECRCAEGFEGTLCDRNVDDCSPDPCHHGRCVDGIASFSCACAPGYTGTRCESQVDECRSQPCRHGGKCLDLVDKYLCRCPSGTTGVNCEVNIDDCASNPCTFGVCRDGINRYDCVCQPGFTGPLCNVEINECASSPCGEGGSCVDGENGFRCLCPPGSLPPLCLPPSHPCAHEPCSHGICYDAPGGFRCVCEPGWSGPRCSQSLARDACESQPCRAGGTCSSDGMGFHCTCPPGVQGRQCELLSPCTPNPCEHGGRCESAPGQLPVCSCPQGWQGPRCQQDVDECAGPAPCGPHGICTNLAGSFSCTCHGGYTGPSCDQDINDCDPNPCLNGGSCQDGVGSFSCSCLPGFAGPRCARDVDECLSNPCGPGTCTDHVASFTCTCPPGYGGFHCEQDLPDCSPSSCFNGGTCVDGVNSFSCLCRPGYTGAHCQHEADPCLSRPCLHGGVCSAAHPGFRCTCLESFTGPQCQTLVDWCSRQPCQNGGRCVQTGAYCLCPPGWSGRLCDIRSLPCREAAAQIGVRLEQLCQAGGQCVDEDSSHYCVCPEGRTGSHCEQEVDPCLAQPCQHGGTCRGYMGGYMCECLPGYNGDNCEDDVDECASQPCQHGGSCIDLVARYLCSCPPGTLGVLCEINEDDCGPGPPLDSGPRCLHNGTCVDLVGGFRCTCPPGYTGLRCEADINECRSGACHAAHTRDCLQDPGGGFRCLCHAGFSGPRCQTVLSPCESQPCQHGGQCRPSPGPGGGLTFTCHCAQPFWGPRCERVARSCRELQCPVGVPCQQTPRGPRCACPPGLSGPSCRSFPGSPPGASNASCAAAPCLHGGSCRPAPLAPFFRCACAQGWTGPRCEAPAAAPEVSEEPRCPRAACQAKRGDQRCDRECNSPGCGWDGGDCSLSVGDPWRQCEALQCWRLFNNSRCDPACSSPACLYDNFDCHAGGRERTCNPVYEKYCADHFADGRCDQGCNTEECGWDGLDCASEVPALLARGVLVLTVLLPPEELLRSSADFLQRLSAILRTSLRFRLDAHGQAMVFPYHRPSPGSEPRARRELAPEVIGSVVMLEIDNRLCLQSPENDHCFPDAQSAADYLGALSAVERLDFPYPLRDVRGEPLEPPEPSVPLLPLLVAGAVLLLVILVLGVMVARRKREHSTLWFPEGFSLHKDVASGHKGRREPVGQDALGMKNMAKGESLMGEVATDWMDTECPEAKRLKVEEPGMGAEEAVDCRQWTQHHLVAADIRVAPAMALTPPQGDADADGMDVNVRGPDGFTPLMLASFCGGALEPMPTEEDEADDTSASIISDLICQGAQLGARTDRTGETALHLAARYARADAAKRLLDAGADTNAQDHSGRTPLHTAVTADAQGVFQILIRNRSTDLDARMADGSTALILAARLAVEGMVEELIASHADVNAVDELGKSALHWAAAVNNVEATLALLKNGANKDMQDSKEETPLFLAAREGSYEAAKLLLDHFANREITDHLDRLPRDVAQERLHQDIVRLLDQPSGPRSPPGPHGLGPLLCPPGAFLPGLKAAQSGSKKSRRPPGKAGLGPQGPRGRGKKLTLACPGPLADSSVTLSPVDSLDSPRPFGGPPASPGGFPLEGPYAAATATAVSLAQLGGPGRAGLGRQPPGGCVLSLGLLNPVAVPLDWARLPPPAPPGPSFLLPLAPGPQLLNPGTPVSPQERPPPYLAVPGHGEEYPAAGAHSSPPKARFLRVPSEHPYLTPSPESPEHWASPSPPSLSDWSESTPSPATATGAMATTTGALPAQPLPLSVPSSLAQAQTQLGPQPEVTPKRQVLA
Sequence of Fibroblast growth factor 10 (Homo sapiens) (O15520 whole entry, looked up): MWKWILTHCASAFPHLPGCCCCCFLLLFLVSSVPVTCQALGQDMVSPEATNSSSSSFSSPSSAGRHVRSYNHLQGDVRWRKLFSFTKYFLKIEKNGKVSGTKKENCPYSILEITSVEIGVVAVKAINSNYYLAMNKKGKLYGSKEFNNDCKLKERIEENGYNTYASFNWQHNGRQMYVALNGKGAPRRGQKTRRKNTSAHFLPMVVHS

For `CCCN1C(=O)[C@]2(Cc3ccccc31)N=C(c1ccc(OCCCO)cc1)O[C@@H]2c1ccccc1`, the composite z-score in experiment [1] is 1.55; in experiment [5], 2.74; in experiment [7] it was -0.0391; in [8] it was 1.66; in [9] it was 1.03; in experiment [10], -0.139. For the same molecule, the composite z-score is 1.07 in [11]; 0.0194 in experiment [12]; 0.865 in experiment [13]; 0.592 in [15]; 1.26 in experiment [16]; -0.489 in experiment [17]. The figures for the composite z-score in [18], in experiment [19] and in experiment [20] were 0.515, -0.303 and 0.72, respectively. Also, the z-score in experiment [2] is -1.49 (inactive); in experiment [3] it was -2.93 (inactive); in [4] it was 1.44 (inactive); in experiment [6], -0.0411 (inactive); in experiment [14], -0.898 (inactive).
On to `CC(C)C(CO)N1C(=O)[C@@H]2[C@H]3C(=O)OCC=C[C@H]3OC23C=CCN(c2ccc(Cl)cc2)C(=O)[C@@H]13` (stereo not given in full), for which the composite z-score in [1] was 0.193; in experiment [5], -0.0004; in [7], -0.246; in experiment [8] it was -1.16; in experiment [9], -0.271; in experiment [10], -0.068. The composite z-score in experiment [11] is -1.14; in experiment [12], -0.0517; in [13], -0.0455; in experiment [15], -0.739; in [16], -0.889; in experiment [17], -0.627. Moreover, the composite z-score is -0.93 in experiment [18], -0.865 in experiment [19] and 0.653 in [20]. The z-score in experiment [2] is 0.964 (inactive); in experiment [3], 0.123 (inactive); in [4] it was 1.25 (inactive); in experiment [6], 0.669 (inactive); in experiment [14] it was 0.121 (inactive).
For `CCCCN1CC=CC23O[C@@H]4/C=C\CCCOC(=O)C4[C@H]2C(=O)N(CCO)[C@@H]3C1=O` (stereo not given in full), the composite z-score was -0.328 in [1]; 3.01 in experiment [5]; -0.212 in experiment [7]; -1.03 in [8]; -0.968 in experiment [9]; -0.385 in [10]. Further, the composite z-score in experiment [11] was 1.77; in experiment [12], -0.356; in experiment [13], 0.644; in experiment [15] it was -1.29; in [16], -0.782; in [17], -1.26. Moreover, the values for the composite z-score in experiment [18], in [19] and in [20] were -1.38, -1.58 and -0.677, respectively. Besides, the z-score in experiment [2] was 0.812 (inactive); in experiment [3], -0.0784 (inactive); in experiment [4] it was -0.0859 (inactive); in experiment [6], 2.12 (inactive); in experiment [14], -0.817 (inactive).
`C=C[C@@H](CO)N(Cc1ccc(OC)cc1)S(=O)(=O)c1ccc(Br)cc1`: the composite z-score is -0.043 in experiment [1]; 0.268 in experiment [5]; 0.0711 in experiment [7]; -0.193 in experiment [8]; -0.731 in experiment [9]; -0.0967 in experiment [10]. Further, the composite z-score in experiment [11] was -0.36; in [12], 0.188; in experiment [13], 0.681; in experiment [15] it was 0.0174; in experiment [16], 0.239; in experiment [17], -0.142. In addition, the results for the composite z-score in experiment [18], in experiment [19] and in experiment [20] were -0.0506, -0.0478 and 0.0176, respectively. For the same molecule, the z-score in experiment [2] was -3.19 (inactive); in experiment [3], -6.8 (inactive); in experiment [4], -1.92 (inactive); in [6], 2.31 (inactive); in experiment [14], -1.21 (inactive).
Take `CC1=C2[C@@H](CCc3ccccc3)OB(O)C[C@@H]2[C@@H]2C(=O)N(C)C(=O)[C@@H]2C1`: the composite z-score in [1] was 0.618; in experiment [5] it was 0.299; in experiment [7], -0.197; in experiment [8], 0.446; in [9], 0.279; in experiment [10], -0.0238. For the same molecule, the composite z-score in [11] is -0.186; in experiment [12] it was -0.232; in experiment [13] it was -0.223; in [15], 0.985; in [16], 0.443; in experiment [17], 0.135. Moreover, the composite z-score in experiment [18] worked out at 0.451; in experiment [19], 0.521; in experiment [20], 0.273. The z-score is -0.229 (inactive) in [2]; -1.2 (inactive) in experiment [3]; -1.24 (inactive) in [4]; -0.253 (inactive) in experiment [6]; 0.305 (inactive) in experiment [14].
Turning to `C=CC[C@@H](OC(=O)Nc1ccc(OC)cc1)c1ccc(O)c(F)c1`, the composite z-score in [1] was 0.349; in experiment [5], 2.09; in [7], -0.146; in experiment [8], -0.488; in [9], -0.6; in experiment [10], -0.241. The composite z-score in [11] is 1.69; in experiment [12] it was -0.0015; in experiment [13], 0.74; in experiment [15], -0.549; in experiment [16], -0.363; in experiment [17], -1.2. In addition, the results for the composite z-score in [18], in experiment [19] and in [20] were -0.741, -0.658 and 0.19, respectively. The z-score is -23.4 (active) in experiment [2]; -20.3 (active) in experiment [3]; -2.74 (inactive) in experiment [4]; 0.92 (inactive) in [6]; -1.95 (inactive) in experiment [14].

Values taken from PubChem BioAssay.
